Records with an inconclusive call do not appear. Where a call stands in place of a potency, no number is given. Unmarked numbers belong to inactive results. The source made the active and inactive calls. The call rests on the fitted dose curve.
Assay: Primary qHTS for inhibitors of MERS-S pseudo-typed particle cell entry (AID 1479149); further: nearly all actives have a fitted effect of over 60% in size
Settings: MERS-S pseudotyped particle entry, luciferase; series mostly up to 57.1 µM

Row | Compound | Potency | outcome
1 | Cc1noc(NS(=O)(=O)c2ccc(N)cc2)c1C | inactive | –
2 | COc1ccc(C2CNC(=O)C2)cc1OC1CCCC1 (stereo unspecified) | inactive | –
3 | CCC1=C(C)CN(C(=O)NCCc2ccc(S(=O)(=O)NC(=O)NC3CCC(C)CC3)cc2)C1=O (stereo unspecified) | inactive | –
4 | CCOc1ccc(NC(=O)CC(C)O)cc1 (stereo unspecified) | inactive | –
5 | CC(C)Cn1cnc2c(N)nc3ccccc3c21 | inactive | –
6 | COc1ccc(NS(=O)(=O)c2ccc(N)cc2)nn1 | inactive | –
7 | CNC[C@H](O)[C@@H](O)[C@H](O)[C@H](O)CO | inactive | –
8 | O=C(O)Cc1sc(-c2ccccc2)nc1-c1ccc(Cl)cc1 | inactive | –
9 | Nc1nc(/C(=C/CC(=O)O)C(=O)N[C@@H]2C(=O)N3C(C(=O)O)=CCS[C@H]23)cs1 | inactive | –
10 | NCCS(=O)(=O)O | inactive | –
11 | O=C(O)/C=C(\CC(=O)O)C(=O)O | inactive | –
12 | CC(=O)O[C@@H]1CC2C3CCc4cc(OC(=O)c5ccccc5)ccc4C3CCC2(C)[C@H]1OC(C)=O (stereo partly specified) | inactive | –
13 | CCCCCCCC/C=C/C(=O)O | inactive | –
14 | O=C(O)c1ccccc1Nc1cccc(C(F)(F)F)c1 | inactive | –
15 | C[C@](N)(Cc1ccc(O)cc1)C(=O)O | – | inactive [at 5.34 µM]
16 | CNNCc1ccc(C(=O)NC(C)C)cc1 | inactive | –
17 | NC(=O)c1ccccc1O | inactive | –
18 | CCCCCCCCCCCCCCCCCCO | inactive | –
19 | O=C(O)c1cc(N=Nc2ccc(O)c(C(=O)O)c2)ccc1O | inactive | –

Row | Compound | Potency | outcome
20 | O=C(O)COc1nn(Cc2ccccc2)c2ccccc12 | inactive | –
21 | CCCC(=O)O[C@]1(C(=O)COC(=O)CC)CC[C@H]2[C@@H]3CCC4=CC(=O)CC[C@]4(C)[C@H]3[C@@H](O)C[C@@]21C | inactive | –
22 | CC(C)Cc1ccc(C(C)C(=O)O)cc1 (stereo unspecified) | inactive | –
23 | CCC1(C)CC(=O)NC1=O (stereo unspecified) | inactive | –
24 | Nc1nc2[nH]cc(CCc3ccc(C(=O)N[C@@H](CCC(=O)O)C(=O)O)cc3)c2c(=O)[nH]1 | inactive | –
25 | O=C(O)Cc1cccc(-c2cc(CCCCCCc3ccc(O[C@H]4O[C@H](CO)[C@@H](O)[C@H](O)[C@@H]4O)c(-c4cccc(CC(=O)O)c4)c3)ccc2O[C@H]2O[C@H](CO)[C@@H](O)[C@H](O)[C@@H]2O)c1 | – | inactive [at 0.573 µM]
26 | Clc1ccc2nsnc2c1NC1=NCCN1 | inactive | –
27 | C=CCc1ccc(O)c(OC)c1 | inactive | –
28 | O=c1cc(O)c(Cl)c[nH]1 | inactive | –
29 | CC(C(=O)O)c1ccc(/C=C2\CCCCC2=O)cc1 (stereo unspecified) | inactive | –
30 | CCCCC(CC)COC(=O)c1ccccc1O (stereo unspecified) | inactive | –
31 | CN[C@@H]1[C@@H](O)[C@@H](O[C@@H]2[C@H](O)[C@H](O[C@H]3OC(CN)=CC[C@H]3N)[C@@H](N)C[C@H]2N)OCC1(C)O (stereo partly specified) | inactive | –
32 | COC(=O)C1=C(C)NC(C)=C(C(=O)OCCc2ccc(N3CCN(C(c4ccccc4)c4ccccc4)CC3)cc2)C1c1cccc([N+](=O)[O-])c1 (stereo unspecified) | inactive | –
33 | CO[C@@]1(NC(=O)C2SC(=C(C(N)=O)C(=O)O)S2)C(=O)N2C(C(=O)O)=C(CSc3nnnn3C)CS[C@@H]21 (stereo partly specified) | inactive | –
34 | c1ccc2sc(SSc3nc4ccccc4s3)nc2c1 | inactive | –
35 | CN1C(=O)OC(C)(C)C1=O | inactive | –
36 | CCCCCCCCCCCCCCCCOP(=O)([O-])OCC[N+](C)(C)C | inactive | –
37 | COc1ccc2cc1Oc1cc3c(cc1OC)CC[N+](C)(C)[C@H]3Cc1ccc(cc1)Oc1c(OC)c(OC)cc3c1[C@@H](C2)[N+](C)(C)CC3 | inactive | –
38 | COC(=O)c1cc(Cl)ccc1NS(=O)(=O)C(F)(F)F | inactive | –

Assay: Primary qHTS for Vero E6 cytotoxicity: counterscreen for inhibitors of SARS-S pseudo-typed particle cell entry (AID 1479150)
Settings: cell viability; series mostly up to 57.1 µM

Row | Compound | Potency | activity change, negative = cytotoxicity | outcome
39 | Cc1noc(NS(=O)(=O)c2ccc(N)cc2)c1C | inactive | – | –
40 | COc1ccc(C2CNC(=O)C2)cc1OC1CCCC1 (stereo unspecified) | inactive | – | –
41 | CCC1=C(C)CN(C(=O)NCCc2ccc(S(=O)(=O)NC(=O)NC3CCC(C)CC3)cc2)C1=O (stereo unspecified) | inactive | – | –
42 | CCOc1ccc(NC(=O)CC(C)O)cc1 (stereo unspecified) | inactive | – | –
43 | CC(C)Cn1cnc2c(N)nc3ccccc3c21 | inactive | – | –
44 | COc1ccc(NS(=O)(=O)c2ccc(N)cc2)nn1 | inactive | – | –
45 | CNC[C@H](O)[C@@H](O)[C@H](O)[C@H](O)CO | inactive | – | –
46 | O=C(O)Cc1sc(-c2ccccc2)nc1-c1ccc(Cl)cc1 | inactive | – | –
47 | Nc1nc(/C(=C/CC(=O)O)C(=O)N[C@@H]2C(=O)N3C(C(=O)O)=CCS[C@H]23)cs1 | inactive | – | –
48 | NCCS(=O)(=O)O | inactive | – | –
49 | O=C(O)/C=C(\CC(=O)O)C(=O)O | inactive | – | –
50 | CC(=O)O[C@@H]1CC2C3CCc4cc(OC(=O)c5ccccc5)ccc4C3CCC2(C)[C@H]1OC(C)=O (stereo partly specified) | inactive | – | –
51 | CCCCCCCC/C=C/C(=O)O | inactive | – | –
52 | O=C(O)c1ccccc1Nc1cccc(C(F)(F)F)c1 | inactive | – | –
53 | C[C@](N)(Cc1ccc(O)cc1)C(=O)O | – | -24.5% [at 5.34 µM] | –
54 | CNNCc1ccc(C(=O)NC(C)C)cc1 | inactive | – | –
55 | NC(=O)c1ccccc1O | inactive | – | –
56 | CCCCCCCCCCCCCCCCCCO | inactive | – | –
57 | O=C(O)c1cc(N=Nc2ccc(O)c(C(=O)O)c2)ccc1O | inactive | – | –

Row | Compound | Potency | activity change, negative = cytotoxicity | outcome
58 | O=C(O)COc1nn(Cc2ccccc2)c2ccccc12 | inactive | – | –
59 | CCCC(=O)O[C@]1(C(=O)COC(=O)CC)CC[C@H]2[C@@H]3CCC4=CC(=O)CC[C@]4(C)[C@H]3[C@@H](O)C[C@@]21C | inactive | – | –
60 | CC(C)Cc1ccc(C(C)C(=O)O)cc1 (stereo unspecified) | inactive | – | –
61 | CCC1(C)CC(=O)NC1=O (stereo unspecified) | inactive | – | –
62 | Nc1nc2[nH]cc(CCc3ccc(C(=O)N[C@@H](CCC(=O)O)C(=O)O)cc3)c2c(=O)[nH]1 | inactive | – | –
63 | O=C(O)Cc1cccc(-c2cc(CCCCCCc3ccc(O[C@H]4O[C@H](CO)[C@@H](O)[C@H](O)[C@@H]4O)c(-c4cccc(CC(=O)O)c4)c3)ccc2O[C@H]2O[C@H](CO)[C@@H](O)[C@H](O)[C@@H]2O)c1 | – | – | inactive [at 0.573 µM]
64 | Clc1ccc2nsnc2c1NC1=NCCN1 | inactive | – | –
65 | C=CCc1ccc(O)c(OC)c1 | inactive | – | –
66 | O=c1cc(O)c(Cl)c[nH]1 | inactive | – | –
67 | CC(C(=O)O)c1ccc(/C=C2\CCCCC2=O)cc1 (stereo unspecified) | inactive | – | –
68 | CCCCC(CC)COC(=O)c1ccccc1O (stereo unspecified) | inactive | – | –
69 | CN[C@@H]1[C@@H](O)[C@@H](O[C@@H]2[C@H](O)[C@H](O[C@H]3OC(CN)=CC[C@H]3N)[C@@H](N)C[C@H]2N)OCC1(C)O (stereo partly specified) | inactive | – | –
70 | COC(=O)C1=C(C)NC(C)=C(C(=O)OCCc2ccc(N3CCN(C(c4ccccc4)c4ccccc4)CC3)cc2)C1c1cccc([N+](=O)[O-])c1 (stereo unspecified) | inactive | – | –
71 | CO[C@@]1(NC(=O)C2SC(=C(C(N)=O)C(=O)O)S2)C(=O)N2C(C(=O)O)=C(CSc3nnnn3C)CS[C@@H]21 (stereo partly specified) | inactive | – | –
72 | c1ccc2sc(SSc3nc4ccccc4s3)nc2c1 | inactive | – | –
73 | CN1C(=O)OC(C)(C)C1=O | inactive | – | –
74 | CCCCCCCCCCCCCCCCOP(=O)([O-])OCC[N+](C)(C)C | inactive | – | –
75 | COc1ccc2cc1Oc1cc3c(cc1OC)CC[N+](C)(C)[C@H]3Cc1ccc(cc1)Oc1c(OC)c(OC)cc3c1[C@@H](C2)[N+](C)(C)CC3 | inactive | – | –
76 | COC(=O)c1cc(Cl)ccc1NS(=O)(=O)C(F)(F)F | inactive | – | –

Source: PubChem BioAssay (NCATS)
